Source: PubChem BioAssay
In the library only some 3.8% were active in any assay of this set; here they are far more common.
PfHsp90 set2: inhibits growth of yeast expressing Plasmodium falciparum Hsp90 | hit rate 0.32% among 310,000 | S. cerevisiae expressing PfHsp90, BacTiter-Glo ATP, 48 h; yeast lacking PDR1 and PDR3 efflux regulators | inhibition, % at 9.4 µM;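 active = every replicate shows inhibition above about 80%, whatever the replicate mean, limit read from the data; inconclusive = mean inhibition reaches the set limit but some replicate falls short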;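 note: 0% = DMSO neutral controls and 100% = 20 µM radicicol positive controls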
TIM10 inh: inhibits growth of TIM10 yeast strain. S. cerevisiae TIM10 strain growth, BacTiter-Glo luminescence, 24 h. inhibition, % at 10 µM. hit rate 1.4% among 330,000;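 active = inhibition of 40% or more at the single tested concentration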;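 note: wild-type TIM10 isogenic control strain grown at permissive 25 °C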
tim10-1 inh: tim10-1 yeast growth inhibition; hit rate 2.2% among 330,000; inhibition, % at 20 µM; S. cerevisiae tim10-1 ts strain growth, BacTiter-Glo, 24 h; AID 463190;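 active = inhibition of at least 40%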;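 note: mutant grown at 25 °C; 0% = DMSO wells with yeast and 100% = wells holding no yeast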
tim23-1 inh: tim23-1 yeast growth inhibition | AID 463212 | S. cerevisiae tim23-1 growth, BacTiter-Glo luminescence, 24 h | inhibition, % at 20 µM | hit rate 1.3% among 330,000;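 active = growth inhibition of the mutant yeast at or above 50%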;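 note: temperature-sensitive mutant grown at 25 °C; plate controls were DMSO-treated mutant yeast for no effect and medium wells lacking yeast for full effect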
Beta2AR agonist: activates human beta-2 adrenergic receptor causing internalization. response, % (test concentration not listed). Am2.2-beta2AR cells, FAP receptor internalization, flow cytometry. AID 504454. hit rate 0.43% among 340,000. P07550;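 active = response above a set limit, near 3 SD of response in nonfluorescent compounds, cut at about 42% in these data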
Target sequence (P07550 whole entry, looked up): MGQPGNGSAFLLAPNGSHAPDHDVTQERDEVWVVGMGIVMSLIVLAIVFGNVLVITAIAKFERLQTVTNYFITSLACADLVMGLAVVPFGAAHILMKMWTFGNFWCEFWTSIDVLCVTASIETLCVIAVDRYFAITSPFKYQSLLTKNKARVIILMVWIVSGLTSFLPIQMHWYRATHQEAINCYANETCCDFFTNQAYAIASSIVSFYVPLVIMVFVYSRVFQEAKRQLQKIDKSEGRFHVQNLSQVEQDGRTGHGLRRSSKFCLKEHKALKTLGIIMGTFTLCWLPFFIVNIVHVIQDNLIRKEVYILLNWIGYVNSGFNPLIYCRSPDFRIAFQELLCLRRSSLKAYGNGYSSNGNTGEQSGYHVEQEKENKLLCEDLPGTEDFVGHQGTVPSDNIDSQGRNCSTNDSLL
TIM10 conf: TIM10 yeast growth inhibition, confirmed | shares compounds with TIM10 inh | S. cerevisiae tim10 strain growth, BacTiter-Glo luminescence, 24 h | inhibition, % at 10 µM | hit rate 63% among 4,600;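 active = inhibition of yeast growth at or above a set limit in either of two replicates at 10 µM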;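 note: this counterscreen used the strain with wild-type TIM10; 0% = yeast with DMSO and 100% = medium wells lacking yeast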
* = called active by the depositor.

What do the screens show for `O=C(NC12CC3CC(CC(C3)C1)C2)N(Cc1ccccc1)Cc1ccncc1`?
TIM10 inh: 44.0*; tim10-1 inh: 29.6; tim23-1 inh: 36.5; Beta2AR agonist: -5.0; TIM10 conf: 32.0*

What do the screens show for `CCC(=O)Nc1ccc2c(c1)C(=O)c1ccccc1C2=O`?
PfHsp90 set2: -0.2; TIM10 inh: 42.0*; tim10-1 inh: 34.6; tim23-1 inh: 36.1; Beta2AR agonist: -14.2; TIM10 conf: 28.3

What do the screens show for `CCN(CC(=O)NCc1cccs1)C(=O)c1ccc(-c2ccccc2F)o1`?
PfHsp90 set2: 23.3; TIM10 inh: 6.6; tim10-1 inh: 3.3; tim23-1 inh: 26.5; Beta2AR agonist: -15.4

How did CCN(C(=O)COC(=O)CCOc1ccc(C(C)(C)C)cc1)c1c(N)n(Cc2ccccc2)c(=O)[nH]c1=O do in these assays?
PfHsp90 set2: -12.7; Beta2AR agonist: 0.2

What do the screens show for `CCN(CC)CCCNC(=O)CCc1c(C)n(CC)c2cc(-c3ccccc3OC)nn2c1=O`?
PfHsp90 set2: -21.1; TIM10 inh: 2.6; tim10-1 inh: -3.0; tim23-1 inh: -4.6; Beta2AR agonist: 1.9

How did O=C(Nc1ccc2oc(-c3ccccc3)nc2c1)c1ccc2c(c1)OCCO2 do in these assays?
PfHsp90 set2: 24.5; TIM10 inh: 45.8*; tim10-1 inh: 31.5; tim23-1 inh: 49.6; Beta2AR agonist: 11.0; TIM10 conf: 52.5*

What do the screens show for `O=C(CCC(=O)Nc1nnc(C2CCCCC2)s1)NCc1ccccc1`?
PfHsp90 set2: -8.3; TIM10 inh: 54.8*; tim10-1 inh: 2.3; tim23-1 inh: 12.2; Beta2AR agonist: 0.3; TIM10 conf: -3.0

What do the screens show for `COC(=O)C1=NN(C(=O)c2cccc(Br)c2)C(O)(c2ccc(Cl)cc2)C1` (centres undefined)?
PfHsp90 set2: -10.7; TIM10 inh: 45.1*; tim10-1 inh: 35.3; tim23-1 inh: 22.3; Beta2AR agonist: -52.0; TIM10 conf: 3.2

How did COc1ccccc1N1CCN(C(=O)c2cc(-c3cccc(Cl)c3)on2)CC1 do in these assays?
PfHsp90 set2: -1.3; TIM10 inh: 42.7*; tim10-1 inh: 39.6; tim23-1 inh: 41.9; Beta2AR agonist: 23.4; TIM10 conf: 30.6*

Results for COc1ccc(OC)c(NC(=O)Cc2coc3ccc(C)cc23)c1 ?
PfHsp90 set2: -8.5; TIM10 inh: 19.9; tim10-1 inh: 36.6; tim23-1 inh: 34.9; Beta2AR agonist: -6.2

What do the screens show for `Cc1cc2ncn(/N=C/c3ccc([N+](=O)[O-])o3)c2cc1C`?
PfHsp90 set2: -129.8; TIM10 inh: 56.7*; tim10-1 inh: 39.8; tim23-1 inh: -0.3; Beta2AR agonist: -2.1; TIM10 conf: 56.0*

Results for O=C(OCC(=O)C12CC3CC(CC(C3)C1)C2)c1ccc(CO)cc1 ?
PfHsp90 set2: 11.1; TIM10 inh: 16.3; tim10-1 inh: 21.0; tim23-1 inh: 21.0; Beta2AR agonist: 8.2

Results for CCOC(=O)c1nnn(-c2ccc([N+](=O)[O-])cc2[N+](=O)[O-])c1C ?
PfHsp90 set2: 12.5; TIM10 inh: 41.2*; tim10-1 inh: 22.5; tim23-1 inh: 43.9; Beta2AR agonist: 1.0; TIM10 conf: 36.8*

How did Cc1cc(C)c(C#N)c(N2CCOCC2)n1 do in these assays?
PfHsp90 set2: 9.4; TIM10 inh: -0.5; tim10-1 inh: -12.1; tim23-1 inh: 1.8; Beta2AR agonist: 1.7

Results for CC(=O)CSc1ncnc2sc3c(c12)CCC(C)C3 (centres undefined) ?
PfHsp90 set2: -30.2; TIM10 inh: 43.2*; tim10-1 inh: 39.9; tim23-1 inh: 37.1; Beta2AR agonist: -42.4; TIM10 conf: -4.8

What do the screens show for `CCN(CC(=O)NCc1cccs1)C(=O)c1ccc(N(C)S(=O)(=O)c2ccc(C)cc2)cc1`?
Beta2AR agonist: 1.0

How did O=C(N/N=C/c1cc([N+](=O)[O-])ccc1O)NC12CC3CC(CC(C3)C1)C2 do in these assays?
PfHsp90 set2: 13.2; TIM10 inh: 43.2*; tim10-1 inh: 34.6; tim23-1 inh: 34.5; Beta2AR agonist: 6.3; TIM10 conf: 30.9

Results for CCCCCCn1cnc2c(oc3nc4c(cc32)CCCC4)c1=O ?
PfHsp90 set2: -0.3; TIM10 inh: 43.2*; tim10-1 inh: 8.5; tim23-1 inh: 10.9; Beta2AR agonist: -19.9; TIM10 conf: -2.2

What do the screens show for `O=C(CSCc1ccc(Cl)cc1)Nc1ccc(S(=O)(=O)N2CCOCC2)cc1`?
PfHsp90 set2: 11.9; TIM10 inh: 42.7*; tim10-1 inh: 13.0; tim23-1 inh: 24.5; Beta2AR agonist: 6.4; TIM10 conf: -7.0
